SW480 rerep: A quantitative high throughput screen for small molecules that induce DNA re-replication in SW480 colon adenocarcinoma cells; SW480 DNA re-replication, Hoechst DNA content imaging, 48 h; Potency, µM (series often up to 46.1 µM), most hits filed as activators; hit rate 1.8% among 340,000; AID 624297, 2012; further: nearly all actives have a fitted effect of over 55% in size
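250 cells/well; 23 nL cpd via pin tool; 48 hr, 37 C, 5% CO2; Hoechst 40 min; imager read of total nuclear intensity, ex 405/em 500-530 nm.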
MCF10A rerep: A quantitative high throughput screen for small molecules that induce DNA re-replication in MCF 10a normal breast cells; hit rate 2.9% among 350,000; Potency, µM (top dose mostly 46.1 µM), actives largely listed as activators; AID 624296, 2012; MCF 10A DNA re-replication, Hoechst nuclear intensity, 48 h; further: nearly all actives have a fitted effect of over 50% in size
KB-V1 MDR tox: qHTS assay for MDR1-selective chemotherapeutics: Primary screen using the drug-selected MDR subline cells KB-V1 | KB-V1 MDR cells viability, CellTiter-Glo, 72 h | Potency, µM (series often up to 46.1 µM), most hits filed as cytotoxic | hit rate 3.4% among 400,000 | AID 1347076, 2019; further: nearly all actives have a fitted effect of over 60% in size
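Cytotoxicity toward P-gp-expressing KB-V1 cells was determined as loss of CellTiter-Glo luminescence after 72 h at 37 degrees C. Compounds were tested in quantitative HTS format across a concentration range, with curves fitted to normalized data.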
HT1080-NT tox: qHTS for induction of synthetic lethality in tumor cells producing 2HG: qHTS for the HT-1080-NT fibrosarcoma cell line; AID 686970, 2013; hit rate 1.6% among 360,000; HT-1080-NT fibrosarcoma viability, CellTiter-Glo ATP luminescence, 48 h; Potency, µM (doses to about 46.1 µM), hits mostly cytotoxic;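 further: NT is the 2HG producing partner of a matched IDH1 knockdown line; nearly all actives have a fitted effect of over 55% in size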
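Read-out is CellTiter-Glo luminescence after 10 minutes at room temperature, following 48 hours' compound treatment of HT-1080-NT cells (750 cells/well, RPMI, 5% FBS, 37 degrees C).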
HT1080 IDH1KD tx: qHTS for induction of synthetic lethality in tumor cells producing 2HG: qHTS for the HT-1080-IDH1KD cell line; HT-1080 IDH1 knockdown viability, ATP luminescence, 48 h; Potency, µM (titrated, usually from 46.1 µM), actives largely listed as cytotoxic; hit rate 2% among 360,000
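Cytotoxicity counter-line: IDH1KD HT-1080, 48 h, CellTiter-Glo. Curves classed by r2, magnitude and activity.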
KB-3-1 cytotox: qHTS assay for MDR1-selective chemotherapeutics: Primary screen using the parental adenocarcinoma cell KB-3-1; KB-3-1 viability, CellTiter-Glo ATP luminescence, 72 h; Potency, µM (titrated, usually from 46.1 µM), actives largely listed as cytotoxic; hit rate 1.4% among 400,000; AID 1347075, 2019; further: nearly all actives have a fitted effect of over 60% in size
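Using CellTiter-Glo luminescence, growth of non-resistant KB-3-1 adenocarcinoma cells is assessed 72 h after pin-tool compound addition at 37 °C. Normalized responses across the concentration series yield fitted curves.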
Of the large screens only hits and unclear results are named; the others gave an inactive call. Only some compounds are listed: those with a hit (about 7.9% of all), similar ones and a draw of the others. The call rests on the fitted dose curve; in most records, active means well fitted curve in the direction sought with a large enough effect; inconclusive means small, poorly fitted or top-dose-only effect, or another doubt; inactive means no such curve, though single readings can be large; an effect the other way counts as inactive or inconclusive.

O=C(NCc1ccccc1)C(c1ccccc1)N(Cc1cccs1)C(=O)c1cnccn1 (centres undefined)	MCF10A rerep inconclusive, KB-V1 MDR tox 23µM
CC1(C(=O)NCCc2c[nH]c3ccccc23)CCN1Cc1ccccc1OC(F)F (centres undefined)	HT1080-NT tox 23µM, HT1080 IDH1KD tx inconclusive, KB-3-1 cytotox inconclusive (no result: SW480 rerep, MCF10A rerep)
FC(F)(F)c1cccc(NC(=S)N(CCCN2CCCC2)Cc2cccn2Cc2ccc(Cl)cc2)c1	SW480 rerep inconclusive, MCF10A rerep inconclusive, KB-V1 MDR tox inconclusive, HT1080-NT tox inconclusive, HT1080 IDH1KD tx 23µM, KB-3-1 cytotox inconclusive
Cc1ccc(S(=O)(=O)NCCC(=O)OCC(=O)N(Cc2ccccc2)C(C)(C)C)cc1	none
Cc1ccc2sc(N(CCCN(C)C)C(=O)c3ccc(S(=O)(=O)N4CCCCCC4)cc3)nc2c1C	MCF10A rerep inconclusive, HT1080-NT tox inconclusive, HT1080 IDH1KD tx inconclusive, KB-3-1 cytotox inconclusive
Cc1ccc(F)cc1C(=O)N1CCCC(c2cc(C(=O)NCc3ccc(F)cc3)no2)C1 (centres undefined)	none (no result: SW480 rerep, MCF10A rerep)
N/C(=N\OC(=O)COc1ccc(Cl)cc1Cl)c1cccnc1	SW480 rerep 13µM, KB-V1 MDR tox inconclusive
Cc1ccc(N(CC(=O)Nc2cc(Cl)ccc2Oc2ccccc2)S(C)(=O)=O)cc1C	KB-V1 MDR tox 21µM, KB-3-1 cytotox inconclusive
CCOC(=O)c1c(C)n(C)c2ccc(OC)c(NC(=O)CCN3CCC(Cc4ccccc4)CC3)c12	none
CC(=O)Nc1ccc(S(=O)(=O)NCc2ccc(C(=O)NCCN(C)Cc3ccccc3)cc2)cc1	none (no result: SW480 rerep, MCF10A rerep)
COc1ccc(-c2c(C#N)c(N)nc3sc(C(=O)c4ccccc4)c(N)c23)cc1	MCF10A rerep inconclusive, KB-V1 MDR tox 4.1µM
CCOC(=O)c1cc(Br)c(=O)n2ccccc12	KB-V1 MDR tox 15µM
Cc1ccccc1OCC(=O)NNC(=O)Nc1ccccc1	none
C=C1CC(COc2cc(=O)oc3ccccc23)(c2ccccc2)OC1=O (centres undefined)	MCF10A rerep 2.6µM, KB-V1 MDR tox inconclusive, HT1080-NT tox 16µM, HT1080 IDH1KD tx 5.2µM, KB-3-1 cytotox 10µM
CC(C)c1ccc(S(=O)(=O)N2CCN(C(C)C(=O)N3CCCC3)CC2)cc1 (centres undefined)	KB-V1 MDR tox 25.9µM
Cc1ccc2oc(-c3ccc(C)c(NC(=O)COc4ccccc4C)c3)nc2c1	none (no result: SW480 rerep, MCF10A rerep, HT1080-NT tox, HT1080 IDH1KD tx)
Cc1ccc(N2C(=O)c3n[nH]c(C)c3C2c2ccc(Cl)cc2)cc1 (centres undefined)	none (no result: SW480 rerep, MCF10A rerep, HT1080-NT tox, HT1080 IDH1KD tx)
CC(=O)c1ccc(Oc2nc(C)nc3c2oc2ccccc23)cc1	KB-3-1 cytotox 18µM (no result: SW480 rerep, MCF10A rerep, HT1080-NT tox, HT1080 IDH1KD tx)
C(=N\NC1=Nc2cccc3cccc1c23)/c1ccccc1	MCF10A rerep inconclusive
CCc1ccc(OCC(=O)N2CCc3ccccc32)cc1	none
O=C1NC(=S)SC1=Cc1ccccc1Br	MCF10A rerep 15µM, HT1080-NT tox inconclusive, HT1080 IDH1KD tx inconclusive, KB-3-1 cytotox inconclusive
O=C(Cn1cc(C(F)(F)F)ccc1=O)Nc1ccc2c(c1)OCO2	none (no result: SW480 rerep, MCF10A rerep)
COc1ccc2[nH]c(=O)c(CN(CC3CCCO3)C(=O)Nc3ccc(F)cc3)cc2c1 (centres undefined)	MCF10A rerep inconclusive, KB-V1 MDR tox 2.59µM, KB-3-1 cytotox 13µM
CC(C)CCNC(=O)C1CCN(Cc2cccc(OCc3ccccc3)c2)CC1	SW480 rerep inconclusive, MCF10A rerep inconclusive, HT1080-NT tox inconclusive, HT1080 IDH1KD tx 23.1µM
Cc1cnc(NC(=O)c2cc(S(=O)(=O)N(C)C)ccc2N2CCCC2)s1	SW480 rerep inconclusive, MCF10A rerep 6.5µM, KB-V1 MDR tox inconclusive, KB-3-1 cytotox 21µM
Cc1cc(C)cc(OCC(=O)N(C)CC(=O)Nc2ccc(Cl)c(C(F)(F)F)c2)c1	MCF10A rerep 6.5µM, KB-3-1 cytotox inconclusive
CC1=C(C(=O)N(C(C)C)C(C)C)CC(CC(=O)NCCN2CCOCC2)C(=O)N1CCC1=CCCCC1 (centres undefined)	none (no result: SW480 rerep, MCF10A rerep)
COc1ccc(/C=C/c2cnccn2)cc1OC	KB-3-1 cytotox inconclusive (no result: SW480 rerep, MCF10A rerep, HT1080-NT tox, HT1080 IDH1KD tx)
CC(C)(C)c1cc(CCC(=O)NNC(=O)c2ccco2)cc(C(C)(C)C)c1O	MCF10A rerep inconclusive
CC(C)COP(=O)(OCC(C)C)C(Nc1ccccc1)c1ccc2c(c1)OCO2 (centres undefined)	SW480 rerep inconclusive, MCF10A rerep inconclusive, KB-V1 MDR tox 6.51µM, KB-3-1 cytotox inconclusive
CNS(=O)(=O)c1cccc(C(=O)OCc2cc(Cl)cc3c2OCOC3)c1	MCF10A rerep inconclusive, KB-V1 MDR tox 18µM
CCCCCCCCNC(=O)c1cnsn1	SW480 rerep 0.52µM
CCOC(=O)CC1(NC(=O)c2cc(COc3cccc(OC)c3)on2)CCCCC1	none
CC(=O)OCC1(C)CN(c2ccccc2)N(C(C)=O)C1=O (centres undefined)	HT1080-NT tox 21µM, HT1080 IDH1KD tx inconclusive
CCOC(=O)c1ccc(Nc2nc(N)c3cc(OC)c(OC)cc3n2)cc1	SW480 rerep inconclusive, MCF10A rerep 20.6µM
O=C1Nc2ccccc2-n2nnnc2C1N1CCN(c2ccc(C(F)(F)F)cc2[N+](=O)[O-])CC1 (centres undefined)	KB-V1 MDR tox inconclusive, HT1080-NT tox inconclusive, HT1080 IDH1KD tx inconclusive (no result: SW480 rerep, MCF10A rerep)
COCc1[nH]nc2c1C(c1ccc(F)cc1F)C(C#N)=C(N)O2 (centres undefined)	none
Cc1[nH]c2ccccc2c1C(c1c[nH]c2ccccc12)c1c(C)[nH]c2ccccc12	none (no result: SW480 rerep, MCF10A rerep, HT1080-NT tox, HT1080 IDH1KD tx)
Cc1cc(N2CCOCC2)ccc1/C=C1\NC(=O)N(Cc2ccccc2)C1=O	MCF10A rerep inconclusive
Cc1cc(C)nc(SC2CC(=O)N(c3ccc(C)c(C)c3)C2=O)n1 (centres undefined)	SW480 rerep inconclusive, KB-V1 MDR tox inconclusive, HT1080-NT tox inconclusive, HT1080 IDH1KD tx 16.4µM, KB-3-1 cytotox inconclusive
CCCn1c(NC(=O)c2ccco2)nc2ccccc21	KB-V1 MDR tox 15µM, HT1080-NT tox inconclusive

Screening results (PubChem BioAssay)
